Sampled rows, rich in hits. Any-hit rate of the full collection: about 3.5%.
MITF primary: MITF inhibitors, primary screen, biochemical, AlphaScreen, human; 0.91% of 650,000 active; AlphaScreen MITF homodimerization, bead proximity signal; inhibition, % at 2.6 µM; AID 1259374, 2018; Microphthalmia-associated transcription factor (Homo sapiens), O75030; in the data active = inhibition above about 50%;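 also: 0% = vehicle wells with protein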
Target sequence (O75030 whole entry, looked up): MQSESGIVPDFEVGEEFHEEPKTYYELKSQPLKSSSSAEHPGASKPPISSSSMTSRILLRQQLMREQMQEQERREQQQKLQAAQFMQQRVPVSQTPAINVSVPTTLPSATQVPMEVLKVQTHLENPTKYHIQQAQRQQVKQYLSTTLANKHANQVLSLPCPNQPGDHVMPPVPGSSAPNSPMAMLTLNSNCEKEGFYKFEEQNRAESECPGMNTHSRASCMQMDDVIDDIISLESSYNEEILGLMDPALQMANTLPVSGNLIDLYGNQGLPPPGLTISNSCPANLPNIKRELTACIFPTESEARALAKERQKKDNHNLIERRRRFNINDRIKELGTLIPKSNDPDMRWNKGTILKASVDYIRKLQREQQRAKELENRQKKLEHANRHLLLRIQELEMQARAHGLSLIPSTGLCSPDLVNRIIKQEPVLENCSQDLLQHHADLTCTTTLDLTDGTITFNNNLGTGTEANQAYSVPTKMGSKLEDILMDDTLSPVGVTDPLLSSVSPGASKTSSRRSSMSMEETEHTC
FBW7 act: FBW7 E3 ligase activators, primary screen, biochemical, AlphaScreen, human | F-box/WD repeat-containing protein 7 (Homo sapiens), Q969H0 | AlphaScreen FBW7–phospho-cyclin E peptide binding, activator screen | normalized activity (activation), % at 26.1 µM | 0.13% of 650,000 active | AID 1259310, 2017; in the data active = normalized activity above about 1.9%;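 also: purified mutant Fbw7 with reduced substrate affinity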
GPR151 activ: activators of human GPR151, primary screen, cell-based, PathHunter beta-arrestin, luminescence; AID 1508602, 2020; activation, % at 11.2 µM; PathHunter beta-arrestin GPR151 cells; 1% of 650,000 active; in the data active = activation above about 4.9%;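 also: 0% = median of compound wells and 100% = cells with positive control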
TEAD-YAP block: TEAD-YAP interaction inhibition, primary screen, TEAD-YAP interaction inhibitor project, luminescence, HEK-TIYL cells; TEAD-Gal4/YAP UAS-luciferase luminescence; inhibition, % at 9.12 µM; 1.4% of 640,000 active; AID 1259422, 2018; in the data active = inhibition above about 32%;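 also: 0% = median of test compound wells and 100% = reference inhibitor wells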
Starred values were filed as active, the others as inactive.

SMILES | MITF primary | FBW7 act | GPR151 activ | TEAD-YAP block
O=C(O)C1CCC(CN(Cc2cccc(Br)c2)C(=S)Nc2ccccc2F)CC1 (stereo unspecified) | 7 | 0 | 0 | 11
O=c1c2ccccc2nc2c3ccccc3c(NCCN3CCOCC3)nn12 | -5 | 0 | 1 | 74*
CC(=O)Nc1ccccc1Nc1cc(Nc2ccc3c(c2)CC(=O)N3)ncc1C(F)(F)F | 7 | 0 | -1 | 41*
O=S(/C=C(\F)C(F)(F)C(F)(F)C(F)F)Cc1ccccc1 (stereo unspecified) | -3 | 0 | 2 | 50*
O=C(COc1ccc2ccccc2c1)Nc1cccc(C(=O)Nc2ccccc2C(=O)O)c1 | -4 | 0 | 1 | 8
O=C1c2ccccc2NC2(CCCCC2)N1c1ccc(O)cc1 | -13 | 0 | -2 | 58*
COc1ccc(-n2nc(C(=O)NCC(=O)N3CCCC3)c3ccccc3c2=O)c(OC)c1 | 17 | 0 | -1 | -2
CC(C)(C)c1cc(NC(=O)c2cccc([N+](=O)[O-])c2)no1 | 14 | 1 | -2 | -60
O=C(c1cc2c(ccc3ccccc32)oc1=O)N1CCCC1 | 2 | 3.2* | 0 | -3
Cn1cc(-c2ccc3cnc(Nc4ccc(C(=O)N5CCOCC5)cc4)nc3c2)cn1 | 28 | 0 | -2 | 71*
Oc1c(C(Nc2cccc(Cl)c2)c2ccccn2)ccc2cccnc12 (stereo unspecified) | 45 | 0 | -1 | 62*
COc1ccc(C(=O)/C(=C\c2ccc(OC)c(OC)c2)c2nc3ccccc3o2)cc1 | 7 | 0 | 2 | 43*
CCSCCOC(=O)C1=C(C)NC(=O)CC1c1ccccc1[N+](=O)[O-] (stereo unspecified) | 8 | 0 | 1 | -29
Cc1ccc(C(=O)/C=C/c2ccc(Br)cc2)o1 | 8 | 0 | 0 | 1
O=C1CC(N2CCN(Cc3ccc4c(c3)OCO4)CC2)C(=O)N1c1ccccc1Cl (stereo unspecified) | 10 | 0 | 1 | 2
CCCNC(=O)c1ccccc1NC(=O)c1ccc(OC)cc1 | -15 | 0 | 3 | 3
O=C(CSc1nnc(-c2ccccn2)n1-c1ccccc1Cl)Nc1nccs1 | -2 | 0 | 0 | 59*
CCOC(=O)c1[nH]c2c(c1C)C(=O)CC(c1ccccc1)C2 (stereo unspecified) | -10 | 0 | 0 | 47*
Cc1nc(CCNC(=O)CC2C(=O)NCCN2Cc2ccccc2F)sc1C (stereo unspecified) | -4 | 0 | -2 | -1
COc1ccc2nc(NC(=O)c3ccccc3)sc2c1 | -22 | 0 | -7 | 43*
O=C(COc1ccc(Cl)cc1Cl)NNC(=O)COc1ccc(Cl)cc1Cl | 0 | 0 | 0 | -17
Cc1cc2[nH]c(=S)n(Cc3ccccc3Cl)c2cc1C | 0 | 0 | 2 | 50*
CCn1c(C)nc2cc(CO)ccc21 | 10 | 0 | 1 | -6
COC(=O)c1ccc(N2N=C(C)/C(=C/c3ccc(OCc4ccc(Cl)cc4)c(OC)c3)C2=O)cc1 | 24 | 2.0* | 3 | -70
COc1cc([N+](=O)[O-])c2nccnc2c1 | 0 | -1 | 2 | 1
SMILES | MITF primary | FBW7 act | GPR151 activ | TEAD-YAP block
Cc1onc(-c2c(Cl)cccc2Cl)c1C(=O)N1CCN(c2cccc(C(F)(F)F)c2)CC1 | 16 | 0 | 1 | 54*
Cc1nc2c(C(=O)NCc3cccnc3)cnn2c(C)c1Cc1cccc(Cl)c1 | 0 | 0 | 1 | 0
COc1cc(CNc2ccc3c(c2)CCN3C(C)=O)cc(OC)c1OC | 1 | 0 | 0 | 67*
c1ccc(Oc2ccc(Nc3ncnc4nc(-c5csc6ccccc56)[nH]c34)cc2)cc1 | 47 | 0 | 3 | -2
COc1ccc2c(C)nc(Nc3nc(C)cc(=O)[nH]3)nc2c1 | 0 | 0 | 0 | 39*
Fc1ccc(Nc2nccc(-c3cncc(N4CCOCC4)c3)n2)cc1 | 20 | 1 | 0 | 68*
COc1cc(Nc2nc(Nc3ccccc3)c3ncn(-c4ccccc4)c3n2)cc(OC)c1OC | 7 | 0 | 2 | -35
O=C(Cc1ccccc1)Nc1ccc(N2C(=O)c3ccc4c5c(ccc(c35)C2=O)CC4)cc1 | -1 | 0 | 1 | 43*
CN1CCCCC1CSc1nnc2ccc(-c3ccccn3)nn12 (stereo unspecified) | -5 | 0 | -1 | 1
CC1CC(C)CN(C(=O)Cn2c(SCC(=O)O)nc3ccccc32)C1 (stereo unspecified) | 4 | 0 | 0 | 1
CCOc1cc(C)c(Cl)cc1S(=O)(=O)N1CCN(Cc2ccccc2)CC1 | -15 | 0 | 0 | -3
Cc1cccc(C(=O)Oc2ccc(C)c(C)c2)c1 | -22 | 0 | 1 | 2
CCOc1ccc(C)cc1S(=O)(=O)Nc1ccc(F)cc1 | -1 | 0 | -2 | -9
CC(C)[C@@H](CO)Nc1ccc2ncc(-c3ccsc3)n2n1 | 0 | 0 | 0 | 32*
CN1CCN(C(=O)c2ccc(-c3nc(NCc4nc5ccccc5[nH]4)c4ncn(-c5ccsc5)c4n3)cc2)CC1 | -6 | 0 | -1 | 59*
CCOCc1cc(CN2CCN(c3ccccc3)CC2)c(O)c2ncccc12 | 95* | -1 | 1 | 59*
COc1ccc(S(=O)(=O)N2c3ccccc3CC2C)cc1 (stereo unspecified) | 0 | 0 | 2 | 48*
O=[N+]([O-])c1cc(Cl)c(Sc2nc3ccccc3s2)c(Cl)c1 | 35 | 1 | 0 | 49*
COCc1cc(C)nc(SCC(=O)Oc2ccccc2)c1C#N | -9 | 0 | -1 | 1
CCN=c1scc(-c2ccccc2)n1/N=C/c1ccccn1 | 1 | -1 | -2 | 55*
Cc1ccc(N2C(=O)C3C4c5ccccc5C(C=O)(c5ccccc54)C3C2=O)cc1[N+](=O)[O-] (stereo unspecified) | 8 | 0 | 1 | 34*
Cc1noc(C)c1-c1nc(NC2CC2)c2ncn(Cc3ccc(C(F)(F)F)cc3)c2n1 | 14 | 0 | 0 | -6
O=C(N/N=C/c1ccc(N2CCOCC2)o1)c1ccccc1 | 16 | 0 | 0 | -32
Cc1cccc(NC(=O)Nc2cnn(-c3cccc(C(=O)NC4CCC(O)CC4)c3)c2)c1 (stereo unspecified) | -8 | 0 | -1 | -5
CC(C)[C@@H](CO)Nc1ccc2ncc(-c3ccc(CO)cc3)n2n1 | 8 | 0 | 1 | 43*
SMILES | MITF primary | FBW7 act | GPR151 activ | TEAD-YAP block
CCCOC(=O)c1cccc(NC(=O)COc2ccc(C)cc2Br)c1 | -5 | 1 | -1 | 92*
COc1ccc(CNCc2ccccc2Cl)cc1OC | 28 | 0 | -1 | -8
Nc1cccc(-c2cnc3c(Nc4ccccc4)nccn23)c1 | 19 | 2 | -2 | 88*
CCn1c(=O)c2c(n3c(SCCc4ccccc4)nnc13)-c1ccccc1CC21CCCCC1 | -4 | 0 | -1 | -4
COc1ccccc1NC(=O)N1CCCC1C(=O)NCc1ccccc1F (stereo unspecified) | 10 | 0 | 1 | 4
Cc1c(NS(=O)(=O)c2ccc3[nH]c(=O)ccc3c2)c(=O)n(-c2ccccc2)n1C | 7 | 0 | 0 | 1
Cc1c2oc3c(C)ccc(C(=O)OC(C)C4NC(=O)C(C(C)C)N(C)C(=O)CN(C)C(=O)C5CCCN5C(=O)C(C(C)C)NC4=O)c3nc-2c(C(=O)OC(C)C2NC(=O)C(C(C)C)N(C)C(=O)CN(C)C(=O)C3CCCN3C(=O)C(C(C)C)NC2=O)c(N)c1=O (stereo unspecified) | -2 | 0 | 3 | 96*

Screening data as filed in PubChem BioAssay.
